Results with a measured potency or affinity are listed apart. Results filed as inconclusive are left out. Activity calls are given as the source filed them. The rule behind the calls is not given here.
Molecular target: Cyclin-dependent kinase 5 activator 1 (Homo sapiens) + Cyclin-dependent kinase 5 (Homo sapiens) (UniProt Q15078+Q00535)
Experiment: blockade of human CDK5 activity – biochemical, cherry-picked samples, set 2, dose response (AID 504545)
Conditions: CDK5/p35 kinase activity, biochemical plate reader; series mostly up to 30 µM

Cyclin-dependent kinase 5 activator 1 (Homo sapiens) + Cyclin-dependent kinase 5 (Homo sapiens), sequence (Q00535 whole entry, looked up): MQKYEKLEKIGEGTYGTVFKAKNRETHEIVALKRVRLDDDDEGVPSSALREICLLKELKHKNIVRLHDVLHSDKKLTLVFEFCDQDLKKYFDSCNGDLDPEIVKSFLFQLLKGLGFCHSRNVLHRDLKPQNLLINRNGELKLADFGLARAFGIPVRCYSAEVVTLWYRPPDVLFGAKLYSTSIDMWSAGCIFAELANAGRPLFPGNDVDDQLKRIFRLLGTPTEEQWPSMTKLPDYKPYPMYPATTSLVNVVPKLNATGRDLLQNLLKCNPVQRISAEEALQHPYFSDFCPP
Cyclin-dependent kinase 5 activator 1 (Homo sapiens) + Cyclin-dependent kinase 5 (Homo sapiens), sequence (Q15078 whole entry, looked up): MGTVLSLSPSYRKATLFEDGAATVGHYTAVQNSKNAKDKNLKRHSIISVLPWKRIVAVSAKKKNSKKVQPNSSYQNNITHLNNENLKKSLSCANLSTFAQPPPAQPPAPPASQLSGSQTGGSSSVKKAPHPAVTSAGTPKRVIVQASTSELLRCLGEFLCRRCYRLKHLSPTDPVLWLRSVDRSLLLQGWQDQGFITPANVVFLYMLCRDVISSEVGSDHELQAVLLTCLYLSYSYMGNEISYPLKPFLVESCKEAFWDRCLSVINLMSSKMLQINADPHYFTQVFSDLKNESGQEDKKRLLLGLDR

outcome, inactive:
COc1ccc2nc(C(F)(F)C(F)(F)F)c(C#N)c(N)c2c1, CC(=O)[C@H]1CC[C@H]2[C@@H]3CC=C4C[C@@H](OS(=O)(=O)O)CC[C@]4(C)[C@H]3CC[C@]12C, CC(C)n1cnc2c(NCc3ccc(S(N)(=O)=O)cc3)nc(NCc3ccc(S(N)(=O)=O)cc3)nc21, CC(C)(C)N=Cc1c(O)ccc2oc3c(c12)CCCC3, COc1ccc2ccc3ccc(OC)c(OC(C)=O)c3c2c1, O=C(NNC(=O)c1ccccn1)c1ccc(OC(F)F)cc1, O=C(c1ccc(F)cc1)c1cnc(Nc2ccccc2)s1, O=C(O)CCC(=O)NCCn1c(-c2ccccc2)csc1=Nc1ccccc1, O=C(O)c1ccc(/C=N/Nc2ncc(C(F)(F)F)cc2Cl)cc1, Oc1ccc(/C=N/Nc2cccc(Cl)n2)c(O)c1, O=[N+]([O-])c1ccc2c(c1)/C(=N\O)c1ccccc1-2, COc1ccc2nc(C)cc(Nc3ccc(C)cc3)c2c1, Clc1cncc(Cl)c1N/N=C/c1ccccc1, COc1ccc(Nc2nc(N)c(C(=O)c3ccc(F)cc3)s2)cc1, Cc1nc(Nc2ccccc2)sc1C(=O)c1ccc(F)cc1, O=C(O)c1ccc(N/N=C/c2ccc(C(F)(F)F)cc2)cc1, CC(C)=CCNc1ncnc2c1c(C#N)cn2C1OC(CO)C(O)C1O (stereo not drawn), Cc1ccc(C(=O)O/N=C(\N)c2ccccn2)cc1C, COc1cc(OC)cc(C(=O)NNC(=O)c2ccccn2)c1, COc1ccc(Nc2nccc(-c3ccc([N+](=O)[O-])cc3)n2)cc1, CC(C)C[C@H](CO)Nc1nc(N(C)c2cccc(Cl)c2)c2ncn(C(C)C)c2n1, CN(C)N1C(N)=C(C#N)C(c2cccs2)C2=C1CCCC2=O (stereo not drawn), Cc1ccc2nc(NCc3ccccc3)c(C#N)cc2c1, COc1ccc2oc(C(=O)NCCC(C)C)c(C)c2c1, COc1ccc(C(=O)c2sc(Nc3ccccc3F)nc2N)cc1, CCc1cc(C(=O)c2ccc(OC)cc2)c(N)s1, CC(C)[C@H](CO)N(Cc1cccc(F)c1)c1nc(Nc2cccc(Cl)c2)c2ncn(C(C)C)c2n1, C=CC(=O)Nc1ccc(Nc2ccnc(Nc3ccc(N4CCN(C)CC4)cc3)n2)cc1

From PubChem BioAssay AID504545 (Broad Institute, 2011)
